# Source: PubChem BioAssay AID624114 (Johns Hopkins Ion Channel Center, 2012)
# The campaign covered roughly 4,000 compounds. About 15 (0.4%) were called active.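 The calls were made as follows: active = calcium fluorescence ratio, averaged over duplicates, at least 3 SD of the buffer-well ratio, meaning a nonspecific response in receptor-free cells; inactive = the rest.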 A selection follows.
# Assay: nonspecific Ca2+ flux in HEK293 lacking MrgX1 – cell-based, Fluo-4 calcium flux, duplicate, counter-screen for MrgX1 allosteric activator project, primary screen (AID 624114)
# Details: parental HEK293 calcium flux, Fluo-4 fluorescence ratio; at 10 µM
row,SMILES,outcome
1,Cc1ccnc(NC(=O)C(C)N2C(=O)c3ccccc3C2=O)c1 (configuration not stated),inactive
2,CCC(C)c1ccccc1N1CC(C(=O)N2CCN(S(=O)(=O)c3ccc(F)cc3)CC2)CC1=O (configuration not stated),inactive
3,Cc1ccc(Nc2nc(-c3ccc(O)cc3O)cs2)nc1,inactive
4,CCC(C)Sc1nc(C)nc2c1c(=O)n(C)c(=O)n2C (configuration not stated),inactive
5,Cc1ccnc(-n2sc3ccccc3c2=O)n1,inactive
6,CCOC(=O)C1=C(O)CSC1=Nc1cccc(Cl)c1,inactive
7,COCc1nnc(NC(=O)c2ccc3c(c2)OCO3)s1,inactive
8,CC1(C(=O)O)CCC(C(=O)Nc2ccc(Cl)c(Cl)c2)C1(C)C (configuration not stated),inactive
9,CC(C)CNc1ncnc2c1cnn2Cc1ccc(Cl)cc1,inactive
10,CCc1ccc(N(CC(=O)Nc2sc3c(c2C(=O)OC)CCCC3)S(C)(=O)=O)cc1,inactive
11,OCCn1c(-c2ccccc2)csc1=Nc1ccccc1,inactive
12,CCOc1ccc(NC(=O)CCNC(=O)c2ccc(Br)cc2)cc1,inactive
13,Cc1ccc(C(C(=O)NC2CCCCC2)N(C(=O)c2csnn2)C2CC2)o1 (configuration not stated),inactive
14,COc1ccc(-c2cc(C(F)(F)F)nc(S(C)(=O)=O)n2)cc1OC,inactive
15,O=C(C1CCN(S(=O)(=O)c2cnc[nH]2)CC1)N1CCN(Cc2ccc3c(c2)OCO3)CC1,inactive
16,O=C(Nc1cccc(Cl)c1)c1cncn1-c1ccc(F)cc1,inactive
17,Cc1nonc1C1CCCN1Cc1nc(-c2ccc(F)cc2F)oc1C (configuration not stated),inactive
18,Cc1ccc2c(C)c(C(=O)N(C)CCC3CCCCO3)oc2c1C (configuration not stated),inactive
19,O=C(CN1CCN(c2ccc(Cl)cc2)CC1)N1CCCC1,inactive
20,COc1cc2c(cc1O)C(SC)=NC(C)(C)C2,inactive
21,FC(F)Oc1ccc(NC(=S)NCc2ccco2)cc1Cl,inactive
22,COc1ccc(Nc2nnc(C)c3ccccc23)cc1,inactive
23,Cc1c(C)c2c(OCC(=O)N[C@@H](C(=O)O)c3ccccc3)cc3c(c2oc1=O)CCC(C)(C)O3,inactive

row,SMILES,outcome
1,CCSc1nsc(NC(=O)Nc2cccc(C(C)=O)c2)n1,inactive
2,Cc1c(C(=O)N2CCN(c3ccc(F)cc3)CC2)oc2c1C(=O)CCC2,inactive
3,O=C(c1cccc(S(=O)(=O)Nc2ccccc2Cl)c1)N1CCN(C(=O)c2ccco2)CC1,inactive
4,O=C(Cn1c(-c2cncs2)nc2ccccc21)NC1CCCC1,inactive
5,CC1(C)CC2CC(C)(CN2c2ncnc3ccc(Br)cc23)C1 (configuration not stated),inactive
6,CCOC(=O)c1c(NC(=O)CSc2cn(CC)c3ccccc23)sc2c1CCC2,inactive
7,O=C(O)CSC(NC(=O)c1cccnc1)(C(F)(F)F)C(F)(F)F,inactive
8,CCOC(=O)N1CCN(C(=O)COCc2cc(-c3ccc4c(c3)OCO4)on2)CC1,inactive
9,COc1ccc(C(=O)Nc2c(N)nc(SCC(=O)N3CCC(C)CC3)[nH]c2=O)cc1OC,inactive
10,CCOc1cc(-c2conc2N)cc(OCC)c1OCC,inactive
11,O=C1CCCN1CCCNC(=S)Nc1ccc(F)c(Cl)c1,inactive
12,COc1ccc(C(=O)NNC(=S)NC(=O)c2ccccc2)cc1,inactive
13,Nc1ccc(Oc2ccc(Cl)cc2)cc1,inactive
14,CN(CC(=O)Nc1ccccc1Cl)C(=O)COc1cccc2c1OC(C)(C)C2,inactive
15,CCOc1ccc2nc(/N=C/c3nc(-c4ccccc4)oc3O)sc2c1,inactive
16,FC(F)(F)c1cc(-c2cccs2)nc(NCc2ccco2)n1,inactive
17,O=C(CSc1c2c(nc3ccc(Cl)cc13)CCCC2)NCc1ccco1,inactive
18,COc1ccc(Nc2nc(-c3cccnc3)nc3ccccc23)cn1,inactive
19,CN(C)CCn1c(=S)[nH]c2ccc(Cl)cc2c1=O,inactive
20,COC(=O)c1sccc1NS(=O)(=O)c1ccc(F)cc1F,inactive
21,COc1ccc2c(c1)OC(O)(C(F)(F)C(F)F)CC2=O (configuration not stated),inactive
22,CC(C)NC(=S)Nc1cccc2cnccc12,inactive
23,C=CCNC(=O)c1cc(-c2ccccc2O)on1,inactive

row,SMILES,outcome
1,O=C(Nc1ccccc1N1CCCCC1)c1ccc2nccnc2c1,inactive
2,Cc1ccc2c(c1)c1ncnc(N3CCc4ccccc4C3)c1n2C,inactive
3,CCc1ccc2nc3sc(C(=O)Nc4nnc(CC)s4)c(N)c3cc2c1,inactive
4,COc1ccc(C(=O)NC(=S)NNC(=O)c2c(-c3ccccc3)noc2C)cc1,inactive
5,COc1ccccc1N(CC(=O)N1CCCCC1)S(=O)(=O)c1ccccc1,inactive
6,CC(C)OCCCNc1ncnc2c1[nH]c1ccc(F)cc12,inactive
7,COc1cc(CCC(=O)Nc2ccncc2Cl)cc(OC)c1OC,inactive
8,CCCc1[nH]nc2c1C(c1ccc(Br)s1)C(C#N)=C(N)O2 (configuration not stated),inactive
9,O=C(Cc1ccccn1)c1ccc(O)cc1O,inactive
10,Cc1cccn2c(=O)c(/C=C3\SC(=S)N(CC(C)C)C3=O)c(NCCCOC(C)C)nc12,inactive
11,O=C(Nc1ccccc1N1CCOCC1)c1csc2c1CCCC2,inactive
12,Brc1ccccc1C1Nc2cccc3cccc(c23)N1,inactive
13,Cc1ccc(NC2(C#N)C(=O)Nc3ccccc32)cc1 (configuration not stated),inactive
14,Cc1nccn1CCC1CCCCN1C(=O)CCc1nnc(-c2ccsc2)o1 (configuration not stated),inactive
15,OCc1ccc(OCCCOc2cccc3cccnc23)cc1,inactive
16,COc1ccc(NC(=O)c2cc(-c3ccc(C)o3)nc3ccccc23)cc1,inactive
17,CN1/C(=C\C=C2\N=C(c3ccc(F)cc3)OC2=O)C(C)(C)c2ccccc21,inactive
18,COc1cc(C)c(C)cc1S(=O)(=O)N1CCCc2ccccc21,inactive
19,Cc1ccc(CS(=O)(=O)c2ncc(Cl)c(C(=O)Nc3nnc(C)s3)n2)cc1,inactive
20,O=C(Nc1nnc(-c2ccccc2)o1)c1cc(-c2cccs2)nc2ccccc12,inactive
21,COC(=O)Cn1c(O)c(N=NC(=O)OC)c2ccccc21,inactive
22,CN(c1cccc(NC(=O)Nc2ccc(Cl)cc2)c1)S(C)(=O)=O,inactive
23,CCc1cc(=O)oc2cc(C)cc(OCC(=O)N3CCC[C@@H]3C(=O)O)c12,inactive

row,SMILES,outcome
1,CCOC(=O)c1c(C)[nH]c(=S)c(C#N)c1-c1ccccc1,inactive
2,CCOc1ccccc1C1CC(c2ccc(Cl)cc2)Nc2nc(N)nn21 (configuration not stated),inactive
3,Cc1c(C(=O)N2CCCc3ccccc32)sc2nc(-c3ccccc3)cn12,inactive
4,O=C(Cc1nc2ccccc2[nH]c1=O)c1ccc(Cl)cc1,inactive
5,COc1cc(C2/C(=C(\O)c3ccc4c(c3)CC(C)O4)C(=O)C(=O)N2Cc2ccco2)ccc1O (configuration not stated),inactive
6,CCc1nnc(NC(=O)CSc2nc3c(c(=O)n2-c2ccccc2OC)SCC3)s1,inactive
7,N=C(N)SCc1cccc2ccccc12,inactive
8,CCCCC(=O)NNC(=S)NC(=O)C(c1ccccc1)c1ccccc1,inactive
9,Cc1occc1C(=O)Nc1nnc(-c2ccncc2)s1,inactive
10,Cc1ccc2nc(-c3ccc(NC(=O)c4cccnc4)cc3)oc2c1,inactive
11,COCCNC(=O)C1CCN(S(=O)(=O)c2ccc3c(c2)OCCO3)CC1,inactive
12,CCN(CC)c1ccc(C2C3CCCCC3(O)CCN2CC(=O)Nc2ccccc2)cc1 (configuration not stated),inactive
13,COC(=O)c1c(NC(=O)CN(c2ccc(C)c(C)c2)S(C)(=O)=O)sc2c1CCCC2,inactive
14,CC(C)(C)Nc1c(-c2cccs2)nc2ccccn12,inactive
15,Cc1onc(-c2ccccc2)c1C(=O)NNC(=S)NC(=O)c1ccc(F)cc1,inactive
16,COc1cccc(CCNC(=O)COc2cccc3c2OC(C)(C)C3)c1,inactive
17,COc1ccc(-n2c(SCC(=O)NCc3ccco3)nnc2-c2c[nH]c3ccccc23)cc1,inactive
18,CCS(=O)(=O)c1ccc2c(c1)N(S(=O)(=O)c1ccccc1)CC(C(=O)O)O2 (configuration not stated),inactive
19,Cc1nn(C(=O)c2ccoc2C)c(N)c1-c1ccccc1,inactive
20,O=C(COC(=O)C1CCN(S(=O)(=O)c2ccc3c(c2)OCCO3)CC1)Nc1ccccc1OC(F)F,inactive
21,CC(=O)N(C)c1ccc(NC(=O)C(F)(F)F)cc1,inactive
22,O=C(CC(O)(C(F)(F)F)C(F)(F)F)Nc1ccc(Cl)c(Cl)c1,inactive
23,O=C(CCN1CCc2ccccc2C(O)(c2ccccc2)C1)c1ccc2c(c1)OCCO2 (configuration not stated),inactive

row,SMILES,outcome
1,COc1ccc(C2SCCN2S(=O)(=O)c2ccccc2)cc1OC (configuration not stated),inactive
2,CCc1cc2c(SCC(=O)Nc3ncc(Cl)c(C)c3Cl)ncnc2s1,inactive
3,CCOC(=O)c1c(NC(=O)CNC2CCCc3ccccc32)sc(C(N)=O)c1C (configuration not stated),inactive
4,O=S(=O)(c1ccc2ccccc2c1)N1CCN(S(=O)(=O)N2CCOCC2)CC1,inactive
5,Cc1cc(=O)oc2cc(NC(=O)C3CC(=O)N(Cc4ccccc4)C3)ccc12 (configuration not stated),inactive
6,CCN(C(=O)CSc1nnc2ccccn12)C1CCS(=O)(=O)C1 (configuration not stated),inactive
7,CC(=O)N(C1=C(Cl)C(=O)c2ccccc2C1=O)c1ccc(C(=O)O)cc1,inactive
8,COc1ccc(C(=O)CSc2n[nH]c(N)n2)cc1,inactive
9,O=C(Nc1ccccc1)c1nnsc1S(=O)(=O)c1ccc(Cl)cc1,inactive
10,Cc1ccc2cc(/C=N/Nc3ccc(C(=O)O)cc3)c(Cl)nc2c1,inactive
11,c1ccc(-c2[nH]ncc2-c2nc3ccccc3[nH]2)cc1,inactive
12,COc1ccccc1Oc1nc(-c2cccnc2)nc2ccccc12,inactive
13,O=c1c2cc(Br)ccc2nc(-c2cccc(Cl)c2)n1O,inactive
14,COc1ccc([N+](=O)[O-])cc1NC(=O)COC(=O)/C=C/c1ccco1,inactive
15,C=CCSc1nc(Cc2ccc(Cl)cc2)nc2ccccc12,inactive
16,NC(=O)c1c(Nc2nc3c(F)cccc3s2)sc2c1CCCC2,inactive
17,CCN(CC)CC(=O)Nc1nn(-c2ccccc2)nc1C(N)=O,inactive
18,Cc1ccc(C(=O)COC(=O)CCN2C(=O)C3C4CC(C(Br)C4Br)C3C2=O)cc1 (configuration not stated),inactive
19,Cc1ccc(-n2cnc3ncnc(-c4ccccc4)c32)cc1,inactive
20,CCOC(=O)Nc1ccc2c(c1)N(C(=O)CCN1CCN(CCO)CC1)c1ccccc1CC2,inactive
